As a reminder, the cell viability is a read-out of living cells in per cent, often relative to untreated cells.

SMILES strings stand for the structures. The campaign covered roughly 2,100 compounds. About 180 (8.6%) showed an effect of 50% or more. The full list was thinned out, with strong results kept by preference.

The assay has as its system MOLM1 and UCSD/AML1 (averaged). As to the kind of experiment: cell viability relative to DMSO control (POC); higher = less growth inhibition. The following applies: 1 µM; 72 h. How it is done:
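Primary viability screen in the 3q26 EVI1-high AML cell lines MOLM1 and UCSD/AML1 (1.5e3 cells/well, 384-well), compounds at 1 uM for 72 h. ATP CellTiter-Glo read-out given as percent of viable cells over DMSO control (POC), averaged over duplicates. DMSO was the negative control and 5 uM etoposide the positive control. This mapping covers the MicroSource Spectrum and Selleck anticancer libraries (drug names).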
For the compound `C=CC(=O)N1CCC[C@@H](n2nc(-c3ccc(Oc4ccccc4)cc3)c3c(N)ncnc32)C1`, the cell viability is 60.3%.
The figure for `Cc1ccc2c(c1)CC[C@H]1CC(=O)CC[C@]21C` is 104%; for `CC(=O)N1CCCC1C(=O)O` (centres undefined) it is 108%.
As for `CC(=O)N[C@@H](C=O)[C@@H](O)[C@H](O)[C@H](O)CO`, the cell viability is 107%.
Take `CN(N=O)C(=O)N[C@@H](C=O)[C@@H](O)[C@H](O)[C@H](O)CO` [Streptozotocin (Zanosar)]: the cell viability came out at 37.4%.
The same measure for `O=C[C@H](O)[C@@H](O)[C@H](O)CO`: 121%; for `CC(=O)O[C@H]1CC[C@]2(C)[C@H]3CC=C4[C@@H]5CC(C)(C)CC[C@]5(C(=O)O)CC[C@@]4(C)[C@]3(C)CC[C@H]2C1(C)C`: 102%; for `COC(=O)[C@@]1(C)CCC[C@]2(C)c3ccc(O)c(C(C)C)c3CCC12` (some centres undefined): 109%.
The same measure for `COC(=O)c1cc(O)c(=O)c2c(O)c(O)ccc2c1`: 109%.
The same measure for `Cc1cnc(-c2cnc(NCCNc3ccc(C#N)cn3)nc2-c2ccc(Cl)cc2Cl)[nH]1`: 133%; for `Cc1cc(=O)oc2c(O)c(O)ccc12`: 93.6%.
Consider `C=C1CCC(C2CC(=O)OC2=O)C(=O)CCC2C1CC2(C)C` (centres undefined), for which the cell viability amounted to 104%.
Take `FC(F)c1nc2ccccc2n1-c1nc(N2CCOCC2)nc(N2CCOCC2)n1`: the cell viability turned out to be 26.8%.
Turning to `CCOC(=O)c1c(C)cc(O)c(C=O)c1O`, the cell viability was determined as 98.9%.
The same measure for `CC(=O)/C(=C\c1ccccc1)CC(=O)O`: 118%; for `COC(=O)C[C@H]1C(C)(C)C(=O)[C@@H]2CC3=C(CC[C@]4(C)C3=CC(=O)O[C@H]4c3ccoc3)[C@@]1(C)C2=O`: 93.4%.
The same measure for `CN1CCN(c2cccc(Nc3nc4c(-c5ccc(S(C)(=O)=O)cc5)cccn4n3)c2)CC1`: 33.3%; for `CC1=CC2C(CC1=O)C(C)=CCC2C(C)C` (centres undefined): 92.7%.
The same measure for `COc1ccc(-c2cc(=O)c3c(OC)c(OC)c(OC)c(OC)c3o2)cc1`: 89.9%.
In the case of `CC(=O)/N=c1/sc(S(N)(=O)=O)nn1C`, the cell viability stood at 112%.
Take `CSCC[C@H](NC=O)C(=O)N[C@@H](Cc1ccccc1)C(=O)O`: the cell viability came to 105%.
For the compound `CC(=O)O[C@@H]1CC[C@@]2(C)C(C[C@@H](OC(C)=O)[C@@]3(C)C4=CC(=O)O[C@@H](c5ccoc5)[C@]4(C)CCC23)C1(C)C` (stereo partly drawn) [3alpha-ACETOXYDIHYDRODEOXYGEDUNIN], the cell viability came out at 82%.
The figure for `O=c1cc(N2CCOCC2)oc2c(-c3ccccc3)cccc12` is 73.8%; for `Oc1cccc(-c2nc(N3CCOCC3)c3oc4ncccc4c3n2)c1` it is 25.7%; for `Nc1ccc(C(=O)Nc2cccc(-c3nc(N4CCOCC4)c4oc5ncccc5c4n3)c2)cn1` it is 52.7%.
The same measure for `OC[C@H]1O[C@@H](OCCc2ccc(O)cc2)[C@H](O)[C@@H](O)[C@@H]1O`: 107%.
Regarding `CC(=O)O[C@H]1CC[C@]2(C)C3=C(CC[C@H]2C1(C)C)[C@]1(C)CC[C@H]([C@H](C)CCC=C(C)C)[C@@]1(C)CC3`, the cell viability is 94.1%.
The figure for `CCn1c(-c2nonc2N)nc2c(C#CC(C)(C)O)ncc(OC[C@H]3CCCNC3)c21` is 54%.
The figure for `CCCCC[C@H](CC(=O)O)C(=O)O` is 111%; for `CCCCCCCCCCCCCCCC[N+](C)(C)C` it is 43.7%.
For the compound `C[N+](C)(C)CCCCCC[N+](C)(C)C`, the cell viability is 114%.
The figure for `CCCCCCCCCCCCCCCCCCCCCCO` is 101%; for `COc1cc(OC)c(-c2c(OC)cc(OC)cc2OC)c(OC)c1` it is 104%.
In the case of `CC1CCC2(OC1)OC1CC3C4CCC5C[C@@H](O)CCC5(C)C4=CCC3(C)C1[C@@H]2C` (stereo partly drawn) [3beta-HYDROXYISOALLOSPIROST-9(11)-ENE], the cell viability is 91.8%.
Take `CC(=O)Nc1cccc(-n2c(=O)n(C3CC3)c(=O)c3c(Nc4ccc(I)cc4F)n(C)c(=O)c(C)c32)c1`: the cell viability was 27.3%.
Regarding `CC(=O)Oc1cc(C)c2c(c1C(OC(C)=O)OC(C)=O)Oc1c(c(C)c(OC(C)=O)c3c1C(OC(C)=O)OC3=O)OC2=O` (centres undefined), the cell viability is 97.6%.
The same measure for `CC(=O)O[C@H]1C[C@@H](OC(C)=O)C(C)(C)C2CC(=O)[C@]3(C)C(CC[C@@]4(C)[C@H](c5ccoc5)OC(=O)[C@H]5O[C@]543)[C@]21C` (some centres undefined): 97.1%.
Regarding `CC(=O)Oc1cc(OC(C)=O)c2c(c1)O[C@H](c1ccc(OC(C)=O)c(OC(C)=O)c1)[C@@H](OC(C)=O)C2`, the cell viability worked out at 96.7%.
The same measure for `COc1ccc(-c2cc(=O)c3c(O)cc(O)cc3o2)cc1O`: 83%.
The same measure for `COc1cc(N2CCC(N3CCN(C)CC3)CC2)ccc1Nc1ncc(Cl)c(Nc2ccccc2S(=O)(=O)C(C)C)n1`: 30.7%; for `C=CC(=O)Nc1cccc(Oc2nc(Nc3ccc(N4CCN(C)CC4)cc3OC)ncc2Cl)c1`: 86.3%; for `COc1ccc(-c2oc3c(CC=C(C)C)c(O[C@@H]4O[C@H](CO)[C@@H](O)[C@H](O)[C@H]4O)cc(O)c3c(=O)c2O[C@@H]2O[C@@H](C)[C@H](O)[C@@H](O)[C@H]2O)cc1`: 83%.
The figure for `CC(=O)O[C@H]1CC[C@@]2(C)[C@@H](CC[C@@H]3[C@@H]2CC(=O)[C@]2(C)[C@@H]4[C@H](C[C@@H]32)O[C@]2(CC[C@@H](C)CO2)[C@H]4C)C1` is 88.1%; for `CC[C@@H]1C(=O)N(C)c2cnc(Nc3ccc(C(=O)N[C@H]4CC[C@H](N5CCN(CC6CC6)CC5)CC4)cc3OC)nc2N1C(C)C` [BI6727 (Volasertib)] it is 14.5%.
As to `CC[C@@H]1C(=O)N(C)c2cnc(Nc3ccc(C(=O)NC4CCN(C)CC4)cc3OC)nc2N1C1CCCC1`, the cell viability turned out to be 13.2%.
The figure for `COc1cc(OC2CCN(C)CC2)ccc1Nc1ncc2c(n1)n(C1CCCC1)c(=O)n2C` is 70.8%; for `CCOC(=O)CCCCCCCCCCCCC1C=CCC1` (centres undefined) it is 103%; for `CN1CCN(C(c2ccccc2)c2ccccc2)CC1` it is 102%.
In the case of `COC(=O)C1=CO[C@@H](O[C@@H]2O[C@H](CO)[C@@H](O)[C@H](O)[C@H]2O)[C@@H]2[C@@H](C)[C@@H](O)C[C@H]12`, the cell viability is 94.9%.
As for `CC1(C)CCC[C@]2(C)[C@@H]3[C@H]1[C@@H](O)[C@@]2(C)C[C@H]3O`, the cell viability came out at 92%.
For the compound `CC(C)C[C@H](N)C(=O)N[C@@H](C)C(=O)O`, the cell viability was found to be 98.2%.
With `CC(=O)OC(C)(C)[C@@H]1Cc2cc3ccc(=O)oc3cc2O1`, the cell viability came to 100%.
As to `CCNC(=O)c1noc(-c2cc(C(C)C)c(O)cc2O)c1-c1ccc(CN2CCOCC2)cc1` [Luminespib (AUY-922, NVP-AUY922)], the cell viability was 2.13%.
The same measure for `O=C(O)[C@H](O)[C@@](O)(Cc1ccc(O)cc1)C(=O)O`: 92.1%.

(Values after the supplement of paper PMC11150407.)
